Screens deposited in PubChem BioAssay by National Center for Advancing Translational Sciences (NCATS).
ELG1 genotoxic – induces genotoxicity in HEK293T cells with luciferase-tagged ELG1; HEK293T ELG1-luciferase reporter, luminescence, 16 h; Potency, µM (highest dose often 46 µM), inactives show top-dose activity change, positive = activation, most hits filed as activators; hit rate 1.3% among 330,000; AID 504466; also: % of control where 0% means no effect; nearly all actives have a fitted effect of over 60% in size
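Genotoxic stress is detected as increased luminescence from luciferase-tagged ELG1 in HEK293T cells, measured with ONE-Glo after a 16 hr treatment at 37 °C.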
ELG1 repair inh – blocks ELG1-dependent DNA repair in HEK293T cells | AID 504467 | Potency, µM (series often up to 46.1 µM), without a hit: top-dose activity change, negative = inhibition, hits mostly inhibitors | HEK293T ELG1-luciferase reporter, luminescence, 16 h; DNA damage induced by 5-fluorouridine | hit rate 2.3% among 330,000; also: % is scaled to controls: 0 for no effect and ±100 for the full control effect; nearly all actives have a fitted effect of over 55% in size
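5-Fluorouridine DNA damage + compound/DMSO, 2,000 cells/well, 16 h, 37 °C/5% CO2. ONE-Glo, 30 min RT, luminescence. Readout = decrease in reporter signal.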
NPC1 promoter act – activates the NPC1 promoter | Huh7 NPC1 promoter luciferase reporter, 24 h | Potency, µM (titrated, usually from 9.22 µM), for the others: at the top dose activation, actives largely listed as activators | hit rate 2.4% among 320,000 | AID 485313; also: % of control where 0% means no effect; nearly all actives have a fitted effect of over 60% in size
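Cells: Huh7 expressing luciferase under the NPC1 promoter, 1500/well. Seeded 2 h, compound added, incubated 24 h at 37 °C. Luciferase reagent, 10 min ambient, then luminescence.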
FLuc counter – inhibits or activates purified firefly luciferase, miR-21 counter-screen. purified FLuc, Km substrates, luminescence inhibition. Potency, µM (series often up to 57.5 µM), for the others: top-dose activity change, negative = inhibition, usual class: inhibitors. AID 588342. hit rate 6.9% among 360,000. P08659;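 also: plate controls were vehicle for no effect and reference inhibitor for full effect; nearly all actives have a fitted effect of over 55% in size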
Target sequence (P08659 whole entry, looked up): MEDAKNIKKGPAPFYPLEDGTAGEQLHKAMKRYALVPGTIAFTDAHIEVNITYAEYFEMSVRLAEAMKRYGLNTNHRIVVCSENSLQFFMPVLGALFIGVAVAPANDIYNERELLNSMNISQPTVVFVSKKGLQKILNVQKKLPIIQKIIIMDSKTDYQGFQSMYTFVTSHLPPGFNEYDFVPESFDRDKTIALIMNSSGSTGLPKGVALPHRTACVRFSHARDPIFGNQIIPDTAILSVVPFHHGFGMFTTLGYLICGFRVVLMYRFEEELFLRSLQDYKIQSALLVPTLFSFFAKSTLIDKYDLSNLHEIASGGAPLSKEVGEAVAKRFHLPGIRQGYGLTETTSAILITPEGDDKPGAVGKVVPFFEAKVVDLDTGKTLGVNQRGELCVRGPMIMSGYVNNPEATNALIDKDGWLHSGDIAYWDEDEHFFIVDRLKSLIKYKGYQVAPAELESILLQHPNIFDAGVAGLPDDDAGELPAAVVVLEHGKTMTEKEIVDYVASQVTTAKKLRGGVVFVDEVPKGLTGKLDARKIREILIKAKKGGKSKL
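Purified P. pyralis luciferase (10nM final) with 10uM D-luciferin and 10uM ATP (Km levels) in 50mM Tris acetate pH 7.5, 10mM Mg acetate, 0.01% Tween-20, 0.05% BSA; qHTS 6-point titration, ~60 µM downward; luminescence read.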
SMN2 splice up – increases expression of the SMN2 splice variant. AID 1458. hit rate 2.8% among 210,000. HEK293 SMN2-luciferase splicing reporter, luminescence, 30-36 h. Potency, µM (titrated, usually from 46.1 µM), inactives show top-dose activity change, positive = activation, usual class: activators; also: % of control where 0% means no effect; nearly all actives have a fitted effect of over 55% in size
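qHTS luciferase splicing reporter: luminescence rises when SMN2 exon 7 is included in transfected HEK293 cells. Compound exposure lasted 30-36 h at 37C, with 4.5 mM final sodium butyrate as control, followed by a ONE-Glo read.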
Rab9 promoter act – activates the Rab9 promoter; Huh7 Rab9 promoter-luciferase reporter, luminescence, 24 h; Potency, µM (doses to about 9.22 µM), for the others: at the highest dose activation, negative = inhibition, actives largely listed as activators; hit rate 2.8% among 320,000; AID 485297; also: % of control where 0% means no effect; nearly all actives have a fitted effect of over 60% in size
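Cell-based reporter: Huh7 stable for Rab9 promoter-driven luciferase, plated in reduced-serum medium with 10% FBS at 1500 cells/well, compound-treated 24 h at 37 °C, luminescence read after 10 min reagent.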
Numbers without * were called inactive; ? = inconclusive; nt = not tested or not shown; [ ] = dose if it differs, or a comment. The list is not random: actives were taken first. Their share in the collection is about 9.3%. Calls follow the shape of the dose curve; as a rule, active = well fitted curve in the direction sought with a large enough effect; inconclusive = small, poorly fitted or top-dose-only effect, or another doubt; inactive = no such curve, though single readings can be large; an effect the other way counts as inactive or inconclusive. Potency is read from the fitted curve at half-maximal effect.

SMILES	ELG1 genotoxic	ELG1 repair inh	NPC1 promoter act	FLuc counter	SMN2 splice up	Rab9 promoter act
CNC(=O)c1sc2nc(-c3ccc(OC)cc3)cn2c1C	2.06µM*	?	1.58µM*	3.38µM*	nt	0.891µM*
CC(C)(C)c1ccc(/C=C/C(=O)N2CCOCC2)cc1	?	?	?	10.7µM*	3.16µM*	?
Cc1onc(-c2c(F)cccc2Cl)c1C(=O)N1C=CC(C(F)(F)F)=NCC1	-2.2%	-5.5%	-2.5%	5.6%	-11.1%	-0.1%
CCOC(=O)Cc1csc(NC(=O)COc2cccc(C)c2)n1	-1.5%	-5.6%	2.8%	?	1.8%	-1.1%
Cc1cccc(C)c1OC[C@H](C)N	nt	nt	nt	nt	0.8%[20.6 µM]	nt
COc1ccc2cc(CO)c3cc(OC)c(OC)cc3c2c1	-8.1%	8.2µM*	nt	nt	nt	nt
Cc1ccc(Cc2c(C)nc3c(-c4ccccc4)c(C)[nH]n3c2=O)cc1	nt	nt	nt	0.5%	-0.9%	nt
CC(C)OC(=O)c1cccc(NC(=O)c2ccccc2)c1	13.7%	?	?	13.5µM*	?	?
N/C(=N\OC(=O)c1ccc(Cl)cc1Cl)c1ccccn1	0.259µM*	?	0.316µM*	0.0953µM*	nt	0.112µM*
O=C(O)COc1ccccc1/C=N/NC(=O)Cc1ccccc1	-1.3%	6.4%	0.8%	-6.0%	nt	4.6%
Cc1ccc(N=Nc2c(=O)[nH]n3c(=O)cc(C)[nH]c23)cc1	?	?	6.0%	15.1µM*	-36.9%	6.5%
CC(C)Cn1c(SCC#N)nc2ccccc2c1=O	0.0%	11.2%	0.4%	1.0%	-17.7%	-7.0%
COc1cc(NC(=O)C2CC2)c(OC)cc1NC(=O)CCC(=O)NC1CCN(Cc2ccccc2)CC1	-2.5%	-3.7%	-3.9%	3.8%	4.8%	-2.9%
CCCc1ccc2oc(C(=O)N(C)Cc3ccn[nH]3)c(C)c2c1	18.3µM*	?	?	15.1µM*	nt	?
Cc1ccccc1C(=O)Nc1ccccn1	nt	nt	nt	-12.6%	-19.4%	nt
CN(C)/C=C/C(=O)c1ccc(-c2ccc(Cl)cc2Cl)o1	?	?	?	9.53µM*	?	4.47µM*
CC12CN3CC(C)(CN(C1)C3c1ccc([N+](=O)[O-])o1)C2=O (stereo unspecified)	-1.9%	-2.0%	-2.2%	-0.2%	nt	0.0%
COc1ccccc1/C=C/C(=O)Nc1cccc(C(C)=O)c1	1.5%	-4.9%	20.4%	10.7µM*	12.9%	27.4%
O=C(O)c1cccc(Nc2nc(Nc3ccccc3)nc(N3CCCC3)n2)c1	-8.9%	0.0%	3.16µM*	?	4.1%	?
CCN(CC)c1ccc(/C=N/NC(=O)C2CC2)cc1	?	?	16.0%	15.1µM*	nt	?
COc1ccc(Cn2c(CO)cnc2SCc2ccccc2)cc1	nt	nt	nt	-18.3%	nt	nt
N/C(=N\OC(=O)Cc1ccccc1[N+](=O)[O-])c1ccccn1	?	?	7.0%	?	-16.5%	-10.2%[1.84 µM]
CC(=O)n1cc([C@H]2C=C(C(=O)Nc3ccccc3)O[C@@H](OCc3ccc(CO)cc3)C2)c2ccccc21	-11.3%	9.2µM*	-2.2%	-1.7%	nt	1.1%
Nc1ccccc1SCc1csc(-c2ccc(Cl)cc2)n1	9.5%	?	?	13.5µM*	-1.5%[9.22 µM]	?
CCNC(=S)NNC(=O)c1ccccc1Cl	-2.1%	-1.6%	-3.8%	6.7%	1.6%	-2.8%
SMILES	ELG1 genotoxic	ELG1 repair inh	NPC1 promoter act	FLuc counter	SMN2 splice up	Rab9 promoter act
COc1ccc(/C(N)=N/OC(=O)CSc2ccc(C)cc2)cc1	11.5%	-5.8%	-2.2%	?	-17.8%	-1.3%
COc1ccc(OCCC(=O)OCC(=O)Nc2cccc(Br)c2)cc1	-0.3%	12.3%	1.7%	-5.6%	-4.5%	-4.6%
Cc1sc2nc(CN(C(=O)c3cccs3)C3CCCC3)[nH]c(=O)c2c1C	-0.9%	?	-3.2%	-1.0%	-39.6%	-2.5%
c1ccc(OCCSc2nc3ccccc3o2)cc1	14.3%	?	19.0%	21.3µM*	-9.5%	20.6%
Cc1sc2nc(C)n(/N=C/N(C)C)c(=O)c2c1C	2.9%	10.9%	3.3%	-2.1%	nt	1.0%
O=C(Nc1cnn(Cc2ccc(F)cc2)c1)C(c1ccccc1)c1ccccc1	-5.8%	?	0.3%	-1.7%	1.8%	-1.4%
O=C(Nc1ccc(S(=O)(=O)N2CCOCC2)cc1)c1cc([N+](=O)[O-])ccc1Cl	?	?	2.5%	-0.3%	nt	3.8%
CCC(C(=O)OC)n1nnc2sc(-c3ccccc3)cc2c1=O (stereo unspecified)	nt	nt	nt	19µM*	-0.9%	nt
CCOCC(=O)Nc1ccc(OCc2ccccc2)cc1	?	?	19.8%	16.9µM*	?	?
CSCCC(NC(=O)c1ccc(Cl)cc1)C(=O)OCC(=O)N1CCCC1=O (stereo unspecified)	-0.8%	4.8%	-4.3%	?	nt	-4.1%
COCCn1c(C)cc(C(=O)COC(=O)CCS(=O)(=O)c2ccc(C)cc2)c1C	19.2%	?	0.9%	?	nt	0.6%
CC(NC(=O)c1ccccc1NC(=O)CN1CCc2ccccc2C1)c1ccccc1 (stereo unspecified)	-14.0%	13µM*	-0.6%	-0.1%	nt	-2.5%
Cc1ccc(Nc2nc(-c3cccs3)cs2)nc1	0.517µM*	?	0.447µM*	0.239µM*	1.41µM*	0.447µM*
N/C(=N\OC(=O)Cc1ccc(Cl)cc1)c1cccnc1	1.5%	22.8%	0.1%	?	-19.5%	-3.7%
CN(C)S(=O)(=O)c1cccc(-c2nn(-c3ccccc3)cc2/C=C(\C#N)c2nc3ccccc3[nH]2)c1	-9.9%	2.59µM*	-9.2%	3.7%	-1.4%	-12.2%
CCC(C)(C)NC(=O)c1ccc2c(c1)OCCO2	11.0%	?	-1.3%	-3.4%	23.6%	15.3%
CCCCSc1ccc2nc(-c3ccc(C#N)cc3)cn2c1	4.1%	?	?	4.78µM*	?	?
Cc1[nH]n(-c2ccccc2)c(=O)c1N=Nc1ccc2c(c1)OCCO2	?	?	?	6.01µM*	17.8µM*	3.98µM*
N/C(=N\OC(=O)c1cccc2ccccc12)c1ccccn1	10.3µM*	?	?	1.2µM*	nt	?
CC(C)(C)OC(=O)N1CCC[C@H]1C(=O)N/N=C/c1ccc2ncccc2c1	0.2%	0.0%	-1.0%	?	nt	13.5%
O=[N+]([O-])c1ccc(COc2ccccc2/C=N/O)cc1	12.6%	?	?	?	15.8µM*	?
C/C(=N\Nc1cccc2cccnc12)c1ccccn1	?	?	3.16µM*	0.338µM*	2µM*	0.794µM*
O=C(NC(=O)c1ccccc1O)c1ccc(C(F)(F)F)cc1	5.2%	?	?	3.01µM*	nt	?
Cc1nn(-c2ccccc2)c(C)c1C(=O)Oc1ccccc1	15.5%	?	28.4%	16.9µM*	nt	?
COc1ccc(OCCN(C)CC(=O)Nc2ccccc2SC)cc1	-4.4%	?	0.6%	2.5%	nt	-4.1%
